Only some compounds are listed: those with a hit (about 2.4% of all), similar ones and a draw of the others.
POLI inh: qHTS for Inhibitors of Polymerase Iota; DNA polymerase iota (Homo sapiens), Q9UNA4; Pol iota fluorescent replication assay, 10 min; Potency, µM (titrated, usually from 115 µM), for the others: at the highest dose activity, negative = inhibition, most hits filed as inhibitors; 390,000 tested, 1% active
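Fluorescent replication assay read twice, at 0 min and 10 min after adding 50 nM (final) substrate. Enzyme (10 nM) and compounds were first incubated 15 min at room temperature; enzyme-free buffer wells were negative controls.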
Pol beta inh: qHTS Assay for Inhibitors of DNA Polymerase Beta | P06746 | Pol beta primer extension/strand displacement, fluorescence kinetic | Potency, µM (doses to about 114 µM), inactives show at the highest dose activity change, negative = inhibition, most hits filed as inhibitors | 340,000 tested, 1.3% active | AID 485314, 2010; note: % is set by controls: 0 for no effect and ±100 for the full control effect
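Kinetic readout of DNA synthesis with strand displacement by Pol beta. Compound and 10 nM enzyme sit 15 min at room temperature; 50 nM substrate starts the reaction, read immediately and at 10 min.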
POLK inh: qHTS for Inhibitors of Polymerase Kappa | DNA polymerase kappa (Homo sapiens), Q9UBT6 | purified Pol kappa, fluorescent DNA synthesis assay, 10 min | Potency, µM (titrated, usually from 107 µM), without a hit: top-dose activity, negative = inhibition, most hits filed as inhibitors | 400,000 tested, 0.53% active; note: % is set by controls: 0 for no effect and ±100 for the full control effect
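Inhibition of 10 nM Pol kappa is measured by a fluorescent read-out at 0 and 10 min following addition of 50 nM substrate (final), with a 15-min room-temperature compound preincubation.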
FEN1 inhibitor: qHTS Assay for the Inhibitors of Human Flap endonuclease 1 (FEN1) | P39748 | Recombinant FEN1 flap cleavage, fluorescence, 15 min | Potency, µM (titrated, usually from 114 µM), for inactives: top-dose activity change, negative = inhibition, hits mostly inhibitors | 390,000 tested, 0.35% active; note: % is set by controls: 0 for no effect and ±100 for the full control effect; nearly all actives have a fitted effect of over 65% in size
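Nuclease activity of 10 nM FEN1 was measured after 15 min of room-temperature exposure to titrated compounds, by adding 50 nM flap substrate and reading plates at 0 and 15 min.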
POLH inh: qHTS for Inhibitors of Polymerase Eta; 390,000 tested, 1.2% active; AID 588591, 2011; Potency, µM (doses to about 114 µM), for inactives: at the highest dose activity change, negative = inhibition, actives largely listed as inhibitors; recombinant Pol eta, fluorescent DNA replication assay; note: % is set by controls: 0 for no effect and ±100 for the full control effect
Target sequence (Q9Y253 whole entry, looked up): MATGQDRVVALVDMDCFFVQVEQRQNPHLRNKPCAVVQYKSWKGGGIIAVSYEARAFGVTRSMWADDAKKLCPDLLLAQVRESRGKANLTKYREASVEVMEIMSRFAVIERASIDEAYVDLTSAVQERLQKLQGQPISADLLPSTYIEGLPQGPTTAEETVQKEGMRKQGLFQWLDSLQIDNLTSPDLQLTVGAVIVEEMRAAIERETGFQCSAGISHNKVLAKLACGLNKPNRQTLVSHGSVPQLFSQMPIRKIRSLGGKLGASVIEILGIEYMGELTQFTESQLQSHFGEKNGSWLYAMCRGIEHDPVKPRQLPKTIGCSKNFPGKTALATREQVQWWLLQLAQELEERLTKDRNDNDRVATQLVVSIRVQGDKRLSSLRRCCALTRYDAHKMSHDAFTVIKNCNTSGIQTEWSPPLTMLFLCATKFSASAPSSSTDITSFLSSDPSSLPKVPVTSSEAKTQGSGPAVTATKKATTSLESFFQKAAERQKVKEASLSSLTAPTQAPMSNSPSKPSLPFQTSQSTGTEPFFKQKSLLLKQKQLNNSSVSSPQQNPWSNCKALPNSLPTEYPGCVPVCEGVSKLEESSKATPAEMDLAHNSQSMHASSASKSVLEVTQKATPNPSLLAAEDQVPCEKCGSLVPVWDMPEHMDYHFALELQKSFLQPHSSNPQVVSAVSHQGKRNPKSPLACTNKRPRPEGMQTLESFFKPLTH
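Pol eta at 10 nM preincubated with compounds 15 min at room temperature; reaction started with fluorescent substrate (50 nM final) and read kinetically at 0 and 10 min.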
WRN inhibitor: qHTS for Inhibitors of WRN Helicase; Bifunctional 3'-5' exonuclease/ATP-dependent helicase WRN (Homo sapiens), Q14191; WRN helicase unwinding, fluorescent forked duplex, kinetic; Potency, µM (titrated, usually from 114 µM), for the others: top-dose activity change, negative = inhibition, most hits filed as inhibitors; 360,000 tested, 0.46% active; note: % is set by controls: 0 for no effect and ±100 for the full control effect; nearly all actives have a fitted effect of over 55% in size
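Primary qHTS, 1536-well format. 20 nM WRN + compound, 15 min RT; start with 100 nM forked fluorophore/quencher duplex, 2 mM ATP (final); kinetic read ex 525/em 598 nm.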
* hit, by the source's call; ? = inconclusive; · = no result shown; [ ] = another dose, or the depositor's remark. Calls come from the whole dose curve; as a rule, active = well fitted curve in the direction sought with a large enough effect; inconclusive = small, poorly fitted or top-dose-only effect, or another doubt; inactive = no such curve, though single readings can be large; an effect the other way counts as inactive or inconclusive. Potency is the fitted concentration of half-maximal effect.

SMILES | POLI inh | Pol beta inh | POLK inh | FEN1 inhibitor | POLH inh | WRN inhibitor
COc1cc(/C=C2/C(=O)NN(c3ccc(Cl)cc3)C2=O)cc(OC)c1O | ? | -25% | -7% | -11% | -5% | -26%
CN(C)c1ccc(/C=C2\SC(N3CCCCC3)=NC2=O)cc1 | 23% | 20% | -15% | -14% | -23% | -5%
Cc1cc(NC(=O)c2ccc(Cl)cc2)c(C)cc1O | 36% | ? | 1% | 14% | -20% | 4%
COc1nc(N)nc(NC(=O)c2cccs2)c1N=O | 28µM* | · | 2% | -6% | -17% | ?
O=C(Nc1ccc2[nH]c(=S)sc2c1)Nc1ccccc1F | ? | -1% | 8% | -19% | 79µM* | -4%
COc1ccc(/C=C2\SC(=S)N(c3cccnc3)C2=O)cc1 | 21% | -7% | -8% | 20% | -20% | -2%
CC(OC(=O)CSc1ccc([N+](=O)[O-])cc1)C(=O)NCc1ccccc1 (centres undefined) | ? | · | 3% | 3% | -13% | 50µM*
C=CC[C@@H](CC(=O)N[C@@H](CO)Cc1ccccc1)C(=O)N[C@H](COC(=O)[C@@H](CC=C)Cc1ccc(F)cc1)Cc1ccccc1 | 52% | · | -17% | -1% | -13% | 9%
NC(=O)C(CC(=O)O)NC(=O)[C@@H]1CCCCNc2c(I)cc([N+](=O)[O-])cc2C(=O)N[C@@H](CO)C(=O)NCC(=O)N1 (some centres undefined) | · | 35µM* | · | · | · | ·
CC(C)Oc1ccc(S(=O)(=O)N2CCCCC2)cc1NC(=O)C1=COCCO1 | 12% | · | -24% | -21% | -14% | -1%
O=C(CN1CCOCC1)Nc1ccccc1C(=O)O | 79µM* | 1% | -7% | -7% | -4% | 0%[57.1 µM]
Nc1ccc(/C=C/c2ccc(N)cc2S(=O)(=O)O)c(S(=O)(=O)O)c1 | · | · | 3.2µM* | · | · | ·
N#C/C(=C\c1ccc(Sc2ccc(Cl)cc2)o1)c1nc2ccccc2[nH]1 | ? | 16µM* | -8% | ? | ? | -6%
COc1ccccc1Oc1coc2c(CN(C)C)c(O)ccc2c1=O | 1% | 9% | -3% | 4% | -15% | 4%
CC(C)=C1C(=O)NN(c2ccc(F)c(Cl)c2)C1=O | ? | ? | 25µM* | -19% | -7% | ?
Cc1c(CCC(=O)O)c(=O)oc2cc3occ(-c4ccc(Cl)cc4)c3cc12 | ? | ? | -7% | ? | 22µM* | -21%[11.6 µM]
COc1ccc(NC(=O)CN(C)CC(=O)Nc2cccc(F)c2)cc1S(=O)(=O)N1CCCCC1 | -19% | · | -11% | 11% | -15% | 50µM*
Cc1nnc(NC(=O)c2cccc(S(=O)(=O)N3CCc4ccccc43)c2)s1 | 2% | 4% | -4% | 3% | 3% | -13%
CCS(=O)(=O)C1=NN2C(=N)/C(=C\c3ccc(OC(=O)c4ccco4)c(OC)c3)C(=O)N=C2S1 | ? | -25% | -30% | -8% | 79µM* | -26%
O=C(Nc1ccc(S(=O)(=O)Nc2nccs2)cc1)c1cc(-c2ccccn2)nc2ccccc12 | -4% | ? | -22% | -26% | -5% | ?
O=C(Cc1cccs1)Nc1nnc(SCc2ccc(Br)cc2)s1 | ? | 32µM* | ? | -9% | ? | -4%[11.6 µM]
CCN(CC)CCCNc1ncnc2ccccc12 | 21% | 2% | -11% | -13% | -18% | -7%
CCN(CC)C(=O)C1=C(C)NC(=O)NC1c1ccccc1F (centres undefined) | · | -16% | · | · | · | ·
C=CCOc1ccc(/C=C2\C(=N)N3N=C(S(=O)(=O)CC)SC3=NC2=O)cc1OC | ? | -3% | -4% | -4% | 40µM* | -10%[11.6 µM]
Cc1c(C)c2c(C)nn(-c3ccccc3)c2[nH]c1=O | 27% | 14% | -7% | 7% | -18% | -1%
SMILES | POLI inh | Pol beta inh | POLK inh | FEN1 inhibitor | POLH inh | WRN inhibitor
CCN(CC)c1nc(N)c2c(N)n(-c3ccccc3C)c(=S)c(C#N)c2c1C#N | ? | 10% | ? | -6% | 45µM* | ?
O=S(=O)(Nc1cc(C(F)(F)F)ccc1N1CCOCC1)c1ccc2ccccc2c1 | 133% | 1% | -12% | -10% | ? | -6%
Cc1ccc(NC(=O)CN(C)C(=O)c2ccc(OCc3cn4ccccc4n3)cc2)cc1 | ? | · | -38% | 16% | -14% | 0%[11.6 µM]
CCn1c(C)nc2cc(C(=O)N/N=C/c3cccc(O)c3O)ccc21 | 25µM* | ? | ? | -9% | -23% | -15%[57.1 µM]
CC(Sc1nnc2c(n1)[nH]c1ccccc12)C(=O)NC1CCCCC1 (centres undefined) | 14% | 45µM* | -4% | -14% | -1% | -33%
O=C(c1ccc(OCC2CCCO2)cc1)N1CCN(S(=O)(=O)c2cccc(F)c2)CC1 (centres undefined) | 30% | · | 0% | 4% | -4% | -2%
Cc1ccc2nc(Nc3ccc(F)cc3)c3nncn3c2c1 | 6% | 32µM* | 3% | 15% | -17% | -3%[57.1 µM]
CCC(C(=O)Nc1cc(-c2cn3cccnc3n2)ccc1C)c1ccccc1 (centres undefined) | -23% | 40µM* | 0%[60.1 µM] | 3% | 13% | ·
Cc1cc(C)cc(C(=O)N/N=C/c2ccoc2)c1 | ? | 45% | -4% | 6% | -16% | -5%
Cc1c(Br)c([N+](=O)[O-])nn1CC(=O)N1CCc2ccccc21 | 12% | 11% | -5% | 2% | -16% | 1%
COc1ccc(CNc2ccccc2)cc1Br | -13% | 24% | -7% | -1% | -9% | -24%
ON=C1c2cc(OCCN3CCCCC3)ccc2-c2ccc(OCCN3CCCCC3)cc21 | 83% | 34% | -8% | 32µM* | -18% | -26%
O=C(N/N=C/c1ccoc1)c1ccccc1 | ? | 20µM* | -38% | -6% | ? | -20%
CCOC(=O)C1=CN(Cc2ccco2)S(=O)(=O)NC1c1ccc(Br)cc1F (centres undefined) | ? | · | -10% | 0% | -7% | -5%
O=C(N/N=C/c1cccc(Br)c1)c1ccc(Br)cc1 | ? | 10µM* | -21% | -22% | -5% | -22%
C/C(=N\Nc1nc(-c2cc(C)ccc2C)cs1)c1cc2ccccc2oc1=O | 10% | 50µM* | -24% | -2% | -4% | -33%
S=c1nc(C2CCCCC2)[nH]c2ccccc12 | 23% | 0% | -9% | -6% | -16% | -3%
Cc1ccccc1-c1nn(-c2ccc(F)cc2F)cc1CNC1CC1 | 26% | 2% | -5% | -4% | -14% | -3%

Source: PubChem BioAssay (National Center for Advancing Translational Sciences (NCATS))
